Source: ChEMBL document CHEMBL2218924, “A broad activity screen in support of a chemogenomic map for kinase signalling research and drug discovery” (Biochem J, 2013)

Each molecule was assayed against BDNF/NT-3 growth factors receptor (Homo sapiens) (UniProt Q16620). Conditions: at 1 µM.
Chain of BDNF/NT-3 growth factors receptor (Homo sapiens) (Q16620 32-822 limits assumed): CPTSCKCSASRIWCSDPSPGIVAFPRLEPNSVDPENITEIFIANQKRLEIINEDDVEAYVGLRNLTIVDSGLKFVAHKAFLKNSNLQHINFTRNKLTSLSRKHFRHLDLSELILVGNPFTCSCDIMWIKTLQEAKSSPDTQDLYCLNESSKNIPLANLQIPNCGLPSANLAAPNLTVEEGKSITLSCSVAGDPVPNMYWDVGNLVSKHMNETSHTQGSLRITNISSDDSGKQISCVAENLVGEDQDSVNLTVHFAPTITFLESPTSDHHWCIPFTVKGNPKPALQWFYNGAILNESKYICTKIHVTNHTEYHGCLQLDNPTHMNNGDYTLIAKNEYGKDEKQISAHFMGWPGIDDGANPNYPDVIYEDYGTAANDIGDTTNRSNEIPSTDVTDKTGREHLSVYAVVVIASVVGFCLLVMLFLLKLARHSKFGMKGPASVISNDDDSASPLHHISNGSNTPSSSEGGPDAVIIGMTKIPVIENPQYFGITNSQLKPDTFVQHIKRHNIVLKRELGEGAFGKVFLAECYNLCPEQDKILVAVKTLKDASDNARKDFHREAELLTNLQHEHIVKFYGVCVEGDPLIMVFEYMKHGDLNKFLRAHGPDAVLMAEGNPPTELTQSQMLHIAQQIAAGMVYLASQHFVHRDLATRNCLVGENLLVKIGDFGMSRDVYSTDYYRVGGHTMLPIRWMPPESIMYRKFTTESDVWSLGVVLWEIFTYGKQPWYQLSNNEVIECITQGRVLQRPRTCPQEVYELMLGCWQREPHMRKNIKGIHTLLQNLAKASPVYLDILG

Compound | residual activity [%]
O=C1c2ccccc2-c2nc3nnnn3nc21 | 123
O=[N+]([O-])/C=C/c1ccc2c(c1)OCO2 | 120
O=C1Nc2ccc3ncsc3c2/C1=C/c1c[nH]cn1 | 19
CN[C@@H]1C[C@H]2O[C@@](C)([C@@H]1OC)n1c3ccccc3c3c4c(c5c6ccccc6n2c5c31)C(=O)NC4 | 29
c1cc(-c2cnn3cc(-c4ccc(OCCN5CCCCC5)cc4)cnc23)ccn1 | 61
O=c1[nH]c2ccccc2n1C1CCN(Cc2ccc(-c3nc4cc5[nH]cnc5cc4nc3-c3ccccc3)cc2)CC1 | 75
O=C1NC(=O)c2c1c1c3ccccc3n3c1c1c2c2ccccc2n1C1CCC3O1 | 19
COc1cc2ncnc(Nc3ccc(OCc4ccccc4)cc3)c2cc1OC | 93
CC(C)[C@H](CO)Nc1nc(Nc2cccc(Cl)c2)c2ncn(C(C)C)c2n1 | 8
CCc1nc(-c2ccc(OC)cc2)[nH]c1-c1ccncc1 | 113
CCn1cnc2c(Nc3cccc(Cl)c3)nc(N[C@@H]3CCCC[C@@H]3N)nc21 | 15
COC(=O)[C@@]1(O)C[C@H]2O[C@]1(C)n1c3ccccc3c3c4c(c5c6ccccc6n2c5c31)C(=O)NC4 | 0
C[S+]([O-])c1ccc(-c2nc(-c3ccc(F)cc3)c(-c3ccncc3)[nH]2)cc1 (stereo unspecified) | 94
CC(C)(C)c1cc(C=C(C#N)C#N)cc(Br)c1O | 117

Each molecule was assayed against BDNF/NT-3 growth factors receptor (Homo sapiens) (UniProt Q16620). Conditions: at 10 µM.

Compound | residual activity [%]
COc1ccc2c(c[n+](C)c3c4cc5c(cc4ccc23)OCO5)c1OC | 81
O=C1c2ccccc2-c2nc3nnnn3nc21 | 119
O=[N+]([O-])/C=C/c1ccc2c(c1)OCO2 | 119
O=C1Nc2ccc3ncsc3c2/C1=C/c1c[nH]cn1 | -11
CN[C@@H]1C[C@H]2O[C@@](C)([C@@H]1OC)n1c3ccccc3c3c4c(c5c6ccccc6n2c5c31)C(=O)NC4 | -12
c1cc(-c2cnn3cc(-c4ccc(OCCN5CCCCC5)cc4)cnc23)ccn1 | 7
O=c1[nH]c2ccccc2n1C1CCN(Cc2ccc(-c3nc4cc5[nH]cnc5cc4nc3-c3ccccc3)cc2)CC1 | 70
O=C1NC(=O)c2c1c1c3ccccc3n3c1c1c2c2ccccc2n1C1CCC3O1 | 14
COc1cc2ncnc(Nc3ccc(OCc4ccccc4)cc3)c2cc1OC | 122
CC(C)[C@H](CO)Nc1nc(Nc2cccc(Cl)c2)c2ncn(C(C)C)c2n1 | 0
CCc1nc(-c2ccc(OC)cc2)[nH]c1-c1ccncc1 | 107
CCn1cnc2c(Nc3cccc(Cl)c3)nc(N[C@@H]3CCCC[C@@H]3N)nc21 | 0
COC(=O)[C@@]1(O)C[C@H]2O[C@]1(C)n1c3ccccc3c3c4c(c5c6ccccc6n2c5c31)C(=O)NC4 | 0
C[S+]([O-])c1ccc(-c2nc(-c3ccc(F)cc3)c(-c3ccncc3)[nH]2)cc1 (stereo unspecified) | 104
CC(C)(C)c1cc(C=C(C#N)C#N)cc(Br)c1O | 134

The molecules below were run against T1, Tyrosine-protein kinase TXK (Homo sapiens) (UniProt P42681). Conditions: at 1 µM.
T1 sequence (whole entry): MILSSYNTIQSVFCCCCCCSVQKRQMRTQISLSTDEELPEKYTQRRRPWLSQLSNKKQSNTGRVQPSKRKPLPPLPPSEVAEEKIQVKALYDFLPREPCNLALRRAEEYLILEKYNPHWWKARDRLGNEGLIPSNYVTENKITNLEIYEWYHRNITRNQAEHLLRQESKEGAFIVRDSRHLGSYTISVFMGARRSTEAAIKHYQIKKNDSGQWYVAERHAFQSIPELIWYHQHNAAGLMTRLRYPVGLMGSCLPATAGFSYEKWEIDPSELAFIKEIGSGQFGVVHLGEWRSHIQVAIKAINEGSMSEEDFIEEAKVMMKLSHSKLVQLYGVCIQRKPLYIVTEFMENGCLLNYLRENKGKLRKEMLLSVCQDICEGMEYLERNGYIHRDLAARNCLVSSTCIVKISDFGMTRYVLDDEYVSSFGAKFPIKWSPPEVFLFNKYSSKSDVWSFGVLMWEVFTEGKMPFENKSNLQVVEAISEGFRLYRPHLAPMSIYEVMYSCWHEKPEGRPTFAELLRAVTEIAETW

Compound | residual activity [%]
COc1ccc2c(c[n+](C)c3c4cc5c(cc4ccc23)OCO5)c1OC | 94
O=C1c2ccccc2-c2nc3nnnn3nc21 | 103
O=[N+]([O-])/C=C/c1ccc2c(c1)OCO2 | 76
O=C1Nc2ccc3ncsc3c2/C1=C/c1c[nH]cn1 | 82
c1cc(-c2cnn3cc(-c4ccc(OCCN5CCCCC5)cc4)cnc23)ccn1 | 44
O=c1[nH]c2ccccc2n1C1CCN(Cc2ccc(-c3nc4cc5[nH]cnc5cc4nc3-c3ccccc3)cc2)CC1 | 102
O=C1NC(=O)c2c1c1c3ccccc3n3c1c1c2c2ccccc2n1C1CCC3O1 | 71
COc1cc2ncnc(Nc3ccc(OCc4ccccc4)cc3)c2cc1OC | 97
CC(C)[C@H](CO)Nc1nc(Nc2cccc(Cl)c2)c2ncn(C(C)C)c2n1 | 66
CCc1nc(-c2ccc(OC)cc2)[nH]c1-c1ccncc1 | 100
CCn1cnc2c(Nc3cccc(Cl)c3)nc(N[C@@H]3CCCC[C@@H]3N)nc21 | 52
COC(=O)[C@@]1(O)C[C@H]2O[C@]1(C)n1c3ccccc3c3c4c(c5c6ccccc6n2c5c31)C(=O)NC4 | 35
C[S+]([O-])c1ccc(-c2nc(-c3ccc(F)cc3)c(-c3ccncc3)[nH]2)cc1 (stereo unspecified) | 77
CC(C)(C)c1cc(C=C(C#N)C#N)cc(Br)c1O | 112
COc1ccc2c(c1)/C(=C/c1cnc[nH]1)C(=O)N2 | 77
COc1cc(OC)c(/C=C2\C(=O)Nc3ccccc32)c(OC)c1 | 107

Each molecule was assayed against T1, Tyrosine-protein kinase TXK (Homo sapiens). Conditions: at 10 µM.

Compound | residual activity [%]
COc1ccc2c(c[n+](C)c3c4cc5c(cc4ccc23)OCO5)c1OC | 59
O=C1c2ccccc2-c2nc3nnnn3nc21 | 73
O=[N+]([O-])/C=C/c1ccc2c(c1)OCO2 | 77
O=C1Nc2ccc3ncsc3c2/C1=C/c1c[nH]cn1 | 30
c1cc(-c2cnn3cc(-c4ccc(OCCN5CCCCC5)cc4)cnc23)ccn1 | 7
O=c1[nH]c2ccccc2n1C1CCN(Cc2ccc(-c3nc4cc5[nH]cnc5cc4nc3-c3ccccc3)cc2)CC1 | 94
O=C1NC(=O)c2c1c1c3ccccc3n3c1c1c2c2ccccc2n1C1CCC3O1 | 81
COc1cc2ncnc(Nc3ccc(OCc4ccccc4)cc3)c2cc1OC | 57
CC(C)[C@H](CO)Nc1nc(Nc2cccc(Cl)c2)c2ncn(C(C)C)c2n1 | 16
CCn1cnc2c(Nc3cccc(Cl)c3)nc(N[C@@H]3CCCC[C@@H]3N)nc21 | 10
COC(=O)[C@@]1(O)C[C@H]2O[C@]1(C)n1c3ccccc3c3c4c(c5c6ccccc6n2c5c31)C(=O)NC4 | 5
C[S+]([O-])c1ccc(-c2nc(-c3ccc(F)cc3)c(-c3ccncc3)[nH]2)cc1 (stereo unspecified) | 42
CC(C)(C)c1cc(C=C(C#N)C#N)cc(Br)c1O | 104
COc1ccc2c(c1)/C(=C/c1cnc[nH]1)C(=O)N2 | 46
COc1cc(OC)c(/C=C2\C(=O)Nc3ccccc32)c(OC)c1 | 100
N/C(=N\[N+](=O)[O-])N/N=C\c1ccc(-c2cccc([N+](=O)[O-])c2)o1 | 80
